Assay results from PubChem BioAssay AID778 (Sanford-Burnham Center for Chemical Genomics, 2007).
The whole screen tested about 96,000 compounds, of which about 20,000 (21%) were called active.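 The calls were made as follows: active = CYP2C19 inhibition above a set limit at 5 µM in the primary screen (cut at about 50% in these data); inactive = the rest.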 The list is a sample of the results.

target: Cytochrome P450 2C19 (Homo sapiens) (UniProt P33261); experiment: blockers of cytochrome P450 2C19 activity – biochemical, luminescence, ADME assay, primary screen (AID 778); details: CYP2C19 Supersomes, luciferin-H EGE luminescence, 30 min; at 5 µM; hits give high values;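 also: plate controls were negative control wells for no effect and 2.5 mM tranylcypromine positive control for full effect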
Sequence (P33261 whole entry, looked up): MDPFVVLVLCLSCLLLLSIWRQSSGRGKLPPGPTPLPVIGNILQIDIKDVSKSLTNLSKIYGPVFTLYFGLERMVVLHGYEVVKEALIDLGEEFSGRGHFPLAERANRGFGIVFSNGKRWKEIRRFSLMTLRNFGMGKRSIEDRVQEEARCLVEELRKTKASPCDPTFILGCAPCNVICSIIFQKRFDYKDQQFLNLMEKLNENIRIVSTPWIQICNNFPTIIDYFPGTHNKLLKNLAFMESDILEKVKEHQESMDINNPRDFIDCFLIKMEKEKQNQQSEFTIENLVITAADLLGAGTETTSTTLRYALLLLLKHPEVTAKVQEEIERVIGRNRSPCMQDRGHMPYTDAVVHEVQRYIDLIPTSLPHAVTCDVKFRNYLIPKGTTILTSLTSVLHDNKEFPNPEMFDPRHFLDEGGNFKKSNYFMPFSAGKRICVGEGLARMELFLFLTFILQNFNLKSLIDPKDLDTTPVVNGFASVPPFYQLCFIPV

Structure (SMILES) | inhibition
O=C(NCc1ccc(Cl)cc1)c1cc(=O)nc2sc(-c3ccccc3)nn12 | 4.6% (inactive)
Cc1nnc(SCc2cc(=O)[nH]c(N3CCN(Cc4ccccc4)CC3)n2)s1 | 50.4% (active)
COC(=O)CSC1=C(C#N)C(c2ccccc2OC)C(C(=O)OC)C(=O)N1 (centres undefined) | 55.4% (active)
CC(=O)Nc1nc(C)c(Cc2ccccc2)c(=O)[nH]1 | 6.3% (inactive)
COc1ccc(NC(=O)CSc2nc(NS(=O)(=O)c3ccc(C)cc3)cc(=O)[nH]2)cc1 | 85.4% (active)
CCOC(=O)C1CCN(C(=O)COc2cc(C)c(Br)c(C)c2)CC1 | 86.3% (active)
O=C(Nc1ccccc1)Nc1ccccc1C(=O)NCc1ccco1 | 79.3% (active)
FC(F)(F)c1cc(-c2ccco2)nc(N2CCOCC2)n1 | -16.1% (inactive)
CC1CCCN(Cc2nc3c(c(=O)n(C)c(=O)n3C)n2CC(=O)c2ccccc2)C1 (centres undefined) | 15.6% (inactive)
Cc1cnc(NC(=O)CSc2c(Cl)cccc2Cl)s1 | -7.1% (inactive)
COC(=O)c1sc(=S)n(-c2ccccc2)c1N | 17.4% (inactive)
CCOC(=O)C1=C(CNC2CCCCC2)NC(=O)NC1c1cc(C)ccc1C (centres undefined) | 97.1% (active)
COC(=O)CCSc1cc([N+](=O)[O-])cc2c1c(C1OCCS1)nn2-c1ccccc1 (centres undefined) | 8.6% (inactive)
COc1nc(Oc2ccc(=O)n(C)n2)nc(N(C)C)n1 | -17.1% (inactive)
CCOn1c(SC(C)C)nc2ccccc2c1=O | -0.2% (inactive)
O=C(NCCN1CCN(Cc2ccccc2)CC1)c1cc2c(=O)[nH]c3ccccc3c2s1 | -2.7% (inactive)
CN(CCc1ccccn1)S(=O)(=O)c1ccc2c3c(cccc13)C(=O)N2 | 93.6% (active)
O=S(=O)(c1ccc(Br)cc1)n1ccc2ccccc21 | 66.4% (active)
O=c1c2ccccc2c(-c2ccc(Br)cc2)nn1Cc1ccccc1 | 33% (inactive)
CCn1c(Cc2cccs2)nnc1SCC(=O)c1ccc(C)cc1 | 94.1% (active)
COC(=O)CNC(c1ccccc1Cl)c1cc(Br)ccc1NC(=O)CCN1CCOCC1 (centres undefined) | -3.3% (inactive)
CC(=O)N1CCN(CCN=CC2=C(O)CC(C)(C)CC2=O)CC1 | -18.4% (inactive)
CCC(=O)Nc1cccc(NC(=O)c2cccnc2)c1 | 6.1% (inactive)
O=C(NNS(=O)(=O)c1ccc(Cl)cc1)C1CCN(Cc2ccccc2)CC1 | 6% (inactive)

Structure (SMILES) | inhibition
CC1=NN(c2cccc(Cl)c2)C(=O)C12CC(C)=C(C)CS2 (centres undefined) | 90% (active)
O=C(CC1N=C2c3ccccc3N=C(SCc3ccccc3Cl)N2C1=O)NCc1ccco1 (centres undefined) | 37.8% (inactive)
NC(N)=N/N=C/c1ccc(OCc2ccc(Cl)cc2Cl)cc1 | -10.2% (inactive)
Cc1cc(N)n2nc(-c3ccc(C(C)(C)C)cc3)cc2n1 | 26.1% (inactive)
COC(=O)c1cc(Cl)c(NC(=O)c2ccco2)cc1OC | 9.4% (inactive)
CC(=O)N(CC1CCCO1)C1(C(=O)NC2CCCC2)CCCCC1 (centres undefined) | 3.8% (inactive)
COC(=O)c1ccccc1NC(=O)c1cncc(Br)c1 | 30.8% (inactive)
COc1cccc(OC)c1C(=O)Nc1nnc(C(C)C)s1 | -6.4% (inactive)
O=C(CSc1nnc2ccccn12)c1ccccc1 | 13.9% (inactive)
Cn1nnnc1SCc1cc(=O)[nH]c2ccccc12 | 2.9% (inactive)
CCC(=O)N(Cc1cc2cc(OC)ccc2[nH]c1=O)c1ccccc1C | 21.8% (inactive)
CCOCCCNC(=O)C(NC(=O)c1ccc(=O)[nH]c1)c1ccc(C)cc1 (centres undefined) | 5.2% (inactive)
CO/N=C(/CS(=O)(=O)c1ccc(Br)cc1)c1ccc(OC)cc1 | 100% (active)
COc1cc(/C=C2/C(=O)ON=C2C)ccc1OCc1ccccc1F | 17.5% (inactive)
COc1ccc(-c2c(C(C)=O)c(C)nc3sc4c(=O)n(-c5ccc(C)cc5)nnc4c23)cc1 | 21.7% (inactive)
COC(=O)c1cc(S(=O)(=O)NC2CCN(Cc3ccccc3)CC2)cn1C | 0.8% (inactive)
Cn1c(SCC(=O)Nc2cccc(O)c2)nnc1-c1ccc(S(=O)(=O)N2CCOCC2)cc1 | 2.3% (inactive)
CCC(CC)c1nnc(NS(=O)(=O)Cc2ccccc2)s1 | -10.5% (inactive)
Cc1c(-c2ccccc2)nc(N)c(C#N)c1-c1cccs1 | 0.7% (inactive)
COc1ccccc1NS(=O)(=O)N(C)C | 4.9% (inactive)
O=C(CSc1nnc(-c2ccco2)n1CC1CCCO1)c1ccccc1 (centres undefined) | 70.4% (active)
CC(C)(C)NC(=O)C(c1ccco1)N(Cc1ccc2c(c1)OCO2)C(=O)Cn1nnc2ccccc21 (centres undefined) | 48.8% (inactive)
CCN1CCN(C(c2cccnc2)c2cc(Cl)c3cccnc3c2O)CC1 (centres undefined) | 17.2% (inactive)
O=C(CN1CCN(S(=O)(=O)c2ccc(F)cc2)CC1)Nc1ccccc1F | 57.1% (active)

Structure (SMILES) | inhibition
O=C(NCC1CCCO1)/C(=C\c1ccco1)NC(=O)c1ccccc1 (centres undefined) | -11.9% (inactive)
O=C(O)c1ccc(-n2cccc2)cc1O | 5.6% (inactive)
Cc1ccccc1CSCC(=O)NC(=O)NC(C)(C)C | 56% (active)
O=C(NN1C(=O)C2C3C=CC(C4CC34)C2C1=O)c1ccc(Cl)cc1 (centres undefined) | 1.3% (inactive)
CCC(C)OC(=O)C(C)Oc1ccc(-c2ccccc2)cc1 (centres undefined) | 0.6% (inactive)
CCCCCn1c(SCCC(C)C)nc2c1c(=O)[nH]c(=O)n2C | 8.6% (inactive)
CCC(=O)Nc1ccc(C(=O)CSc2nnc(CNc3ccc(Cl)cc3)o2)cc1OC | 11% (inactive)
CCCc1nc(SCC(=O)Nc2ccccc2OC)c2c(=O)n(C)c(=O)n(C)c2n1 | 41% (inactive)
S=c1[nH]nc(-c2ccco2)n1/N=C/c1ccc(Br)s1 | -11.6% (inactive)
N/C(Cc1ccc([N+](=O)[O-])cc1)=N\OC(=O)COc1ccc2ccccc2c1 | 4.3% (inactive)
CC(=O)N1CSCC1C(=O)O (centres undefined) | 2.2% (inactive)
CCc1nnc(NC(=O)c2nc3nccc(C)n3n2)s1 | 0.6% (inactive)
CCOC(=O)C1=C(CSc2nccn2C)NC(=O)NC1c1ccc(OC)cc1 (centres undefined) | 31.3% (inactive)
COC(=O)c1ccc(OCC(=O)NC(C)(C)C)cc1 | 67.1% (active)
CCC(C)(C)n1nnnc1C(c1ccccc1OC)N1CCSCC1 (centres undefined) | 11.4% (inactive)
Cc1ccc(/C=N\n2c(-c3ccccc3)n[nH]c2=S)s1 | 4.8% (inactive)
Cc1cc(NC(=O)CSc2nnc(-c3ccc(Cl)s3)o2)no1 | 32.4% (inactive)
O=C(Nc1c(C(=O)N2CCCCC2)cnn1-c1ccccc1)c1ccco1 | -7.8% (inactive)
Cc1ccc(-c2csc(NC(=O)c3cccs3)n2)cc1 | -2.3% (inactive)
COc1ccc(NC(=O)CN(C)S(=O)(=O)c2ccccc2)cc1OC | 25.7% (inactive)
COc1cc(C(=O)NC(=S)NCc2ccco2)cc(OC)c1OC | 28.5% (inactive)
CNS(=O)(=O)c1cnccc1N1CCN(c2cccc(C)c2)CC1 | 78.6% (active)
CC(=O)Nc1ccc(S(=O)(=O)N2CCSCC2)cc1 | 11.2% (inactive)
CCS(=O)(=O)n1nc(-c2ccccc2)nc1SCc1ccccc1 | 90.1% (active)

Structure (SMILES) | inhibition
Cc1cc(C)c(C#N)c(SCS(=O)c2ccc(C(C)(C)C)cc2)n1 (centres undefined) | 78.5% (active)
COc1ccc(N2C(=O)c3cccc4cccc(c34)C2=O)nn1 | -8.5% (inactive)
COC(=O)c1cc(NC(=O)CC2C(=O)NCCN2C(=O)c2ccc(F)cc2)cc(C(=O)OC)c1 (centres undefined) | 8.6% (inactive)
CCCCC(=O)Nc1ccc(C(=O)NCCCn2ccnc2)cc1 | 37.9% (inactive)
COc1ccc(-c2c3c(=O)n(C)c(=O)n(C)c3cn2NC(C)=O)cc1 | -2.1% (inactive)
Cc1ccc(S(=O)(=O)N(C)C2(C)CCS(=O)(=O)C2)cc1 (centres undefined) | 18.3% (inactive)
O=C(O)COc1ccc(-c2nccc(-c3cccs3)n2)cc1 | -9.2% (inactive)
N/C(=N\c1nc2ccccc2o1)NC(=O)C(Cc1ccccc1)N1C(=O)c2ccccc2C1=O (centres undefined) | 35.9% (inactive)
COc1ccc(NC(=O)COC(=O)Cn2c(C)nc3ccccc32)cc1OC | -0.3% (inactive)
COc1ccc(OC)c(NC(=O)CSc2nc3cccnc3n2C)c1 | 40.2% (inactive)
Cc1cc(C)nc(N2CCN(c3ncnc4c3oc3ccccc34)CC2)n1 | -16.1% (inactive)
O=C(O)Cc1ccc(NC(=O)c2cccs2)cc1 | 1.3% (inactive)
COC(=O)C1=C(C)Nc2ncnn2C1c1cccnc1 (centres undefined) | -0.3% (inactive)
CCOc1ccc(CN2CCCN(C)CC2)cc1 | -4.6% (inactive)
O=C(CCn1c(=O)[nH]c2ccccc2c1=O)NCCCN1CCN(c2cccc(Cl)c2)CC1 | 13.5% (inactive)
CCc1nn(-c2cc(Oc3cccc4ccccc34)nc(-c3ccccc3)n2)c(N)c1C#N | 0.4% (inactive)
CCOc1cc(C2C(C(=O)OC)=CN(C3CCCC3)C=C2C(=O)OC)cc(Br)c1O | -1.9% (inactive)
Cc1ccc(-c2nc(C)sc2CC(=O)O)cc1 | 29.8% (inactive)
O=C(CSC1=Nc2ccccc2C2=NC(c3ccccc3)C(=O)N12)NCC1CCCO1 (centres undefined) | 29.1% (inactive)
O=c1c2[nH]c3ccc(Cl)cc3c2ncn1Cc1ccccn1 | 10.9% (inactive)
CCCOP(=O)(c1ccc(N(C)C)cc1)C(O)c1cc(OC)c(OC)c(OC)c1 (centres undefined) | 16.9% (inactive)
CSc1cccc(NC(=O)CSc2ccccc2)c1 | 83.5% (active)
